Source: PubChem BioAssay (NCATS)
Inconclusive results are not listed. Where a call stands in place of a potency, no number is given. Unmarked numbers belong to inactive results. Calls of active or inactive are those of the source. Calls follow the shape of the dose curve; as a rule, active = well fitted inhibition curve with a large enough effect; inconclusive = small, poorly fitted or top-dose-only effect; inactive = no such curve, though single readings can be large or run the other way.

tested on: Zika virus NS2B-NS3 protease (unlinked complex); test: Primary screen GU Rhodamine qHTS for Zika virus inhibitors: Unlinked NS2B-NS3 protease assay (AID 1347159); conditions: Recombinant ZIKV NS2B-NS3 protease, Rhodamine110 substrate fluorescence; series mostly up to 107 µM; also: nearly all actives have a fitted effect of over 60% in size
How it was run: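 Enzyme 25 nM in Tris-HCl pH 8.0 + 0.01% Tween 20; compounds up to 114 microM, 15 min RT dark; + Rhod110 substrate 1.5 microM; read t0 and 15 min; delta fluorescence → % inhibition → 4-parameter Hill fit.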
Potency is read from the fitted curve at half-maximal effect.

SMILES | Potency | activity change, negative = inhibition
O=c1nc(-c2ccccn2)sc2ccccc12 | inactive | 
CC(=O)O[C@H]1C[C@H](OC(C)=O)[C@]2(C)[C@H](CC[C@@]34O[C@@H]3C3=C(C)C(=O)O[C@@H]3C[C@H]42)C1(C)C | inactive | 
CC12CCC(OC3OC(CO)C(O)C(O)C3OC3OC(CO)C(O)C(O)C3O)CC1CCC1C2CCC2(C)/C(=C3/COC(=O)C3)CCC12O (configuration not stated) | inactive | 
CN(C)Cc1ccc(-c2cnn3c(-c4cccc(NC(=O)c5cccc(C(F)(F)F)c5)c4)ccnc23)cc1 | inactive | 
CC(=O)OC(C)(C)/C=C/C(=O)[C@](C)(O)[C@H]1C(O)C[C@@]2(C)[C@@H]3CC=C4[C@@H](C=C(O[C@@H]5O[C@H](CO)[C@@H](O)[C@H](O)[C@H]5O)C(=O)C4(C)C)[C@]3(C)C(=O)C[C@]12C (some centres not stated) | inactive | 
CCN(CC)C(=O)C(c1ccccc1)N1CCN(c2ccc(NC(=O)c3ccccc3-c3cccnc3)cc2F)CC1 (configuration not stated) | inactive | 
COc1ccc(S(=O)(=O)Nc2c(C)cc(C)cc2C)cc1 | inactive | 
CC(C)(O)C1Cc2c(ccc(C(=O)CCc3ccccc3)c2O)O1 (configuration not stated) | inactive | 
C=C1CC2OC(=O)C(COC)C2C(OC(=O)/C(C)=C\C)CC2(C)OC1=CC2=O (configuration not stated) | inactive | 
Cc1c(C2=CCN(C(=O)N(C)C(C)C)CC2)nnn1-c1cccnc1F | inactive | 
COC1=CC(=O)C=C(C)C12Oc1c(Cl)c(OC)cc(OC)c1C2=O (configuration not stated) | inactive | 
O=C(NCCCc1ccccc1)c1cccc(-c2cc(O)c3ncccc3c2)c1 | 89.1 µM (active) | 
CCC(C)(OC(C)=O)C(=O)O[C@H]1[C@H](OC(C)=O)[C@]2(CO)[C@H](O)[C@H](O)[C@]3(C)C(=CCC4[C@@]5(C)CC[C@H](O[C@@H]6O[C@H](C(=O)O)[C@@H](O)[C@H](O[C@@H]7OC[C@H](O)[C@H](O[C@@H]8OC[C@H](O)[C@H](O)[C@H]8O)[C@H]7O)[C@H]6O[C@@H]6O[C@H](CO)[C@@H](O)[C@H](O)[C@H]6O)C(C)(C)C5CC[C@]43C)[C@@H]2CC1(C)C (some centres not stated) |  | -1.56% [at 19.1 µM]
Cc1cc(C)c(-n2cc(C)c3c(Cl)nc(C)nc32)c(C)c1 | inactive | 
CC(=O)OC1CC2(C)C(CCC(C)C23Cc2c(O)cc(CO)c(C=O)c2O3)C(C)(C)C1O (configuration not stated) | inactive | 
O=C(NCCO)c1cccc(-c2cc(Nc3ccc(OC(F)(F)F)cc3)ncn2)c1 | inactive | 

SMILES | Potency | activity change, negative = inhibition
CCCN1CCC=C(c2cc(-c3ccc(C)cc3)no2)C1 | inactive | 
COc1cc(C#N)ccc1S(=O)(=O)Nc1ccc2c(c1)cc(C)c(=O)n2C | inactive | 
O=S(=O)(N[C@H]1CCCC[C@@H]1N1CCOCC1)c1ccc(Cl)cc1 | inactive | 
COc1ccc([C@H]2Cc3cccc(O)c3C(=O)O2)cc1OC | inactive | 
CC(NCCCc1cccc(C(F)(F)F)c1)c1cccc2ccccc12 (configuration not stated) | inactive | 
O=c1cc(NCCCN[C@@H]2CCOc3c(Br)cc(Br)cc32)[nH]c2ccsc12 | inactive | 
COc1cc2ncnc(Oc3ccc(CC(=O)Nc4cnn(C(C)C)c4)cc3)c2cc1OC | inactive | 
Cc1nc(NC(=O)N2CCC[C@H]2C(N)=O)sc1-c1ccnc(C(C)(C)C(F)(F)F)c1 | inactive | 
Cc1cc(-c2ncc(-c3cccnc3)cc2/C=C/c2ccccc2)cnc1-c1cccnc1 | inactive | 
CC(C)(O)c1ccc2c(c1)ncn2-c1cccc(-c2ccccc2C#N)c1 | inactive | 
CC(C)NC(=O)COc1cccc(-c2nc(Nc3ccc4[nH]ncc4c3)c3ccccc3n2)c1 | inactive | 
OC[C@H]1O[C@@H](OC/C=C/c2ccc(O)cc2)[C@H](O)[C@@H](O)[C@@H]1O | inactive | 
CC(CCC1(O)OC2CC3C4CC=C5CC(O[C@@H]6O[C@H](CO)[C@@H](O[C@@H]7O[C@@H](C)[C@H](O)[C@@H](O)[C@H]7O)[C@H](O)[C@H]6O[C@@H]6O[C@@H](C)[C@H](O)[C@@H](O)[C@H]6O)CCC5(C)C4CCC3(C)C2C1C)CO[C@@H]1O[C@H](CO)[C@@H](O)[C@H](O)[C@H]1O (some centres not stated) | inactive | 
C[C@@H]1CC[C@]2(C(=O)O)CC[C@]3(C)C(=CCC4[C@@]5(C)CC[C@H](O)[C@](C)(C(=O)O)C5CC[C@]43C)C2[C@]1(C)O (some centres not stated) | inactive | 
Cc1cccc(CC(=O)N2CCc3c2ccc(-c2cn(C)c4ncnc(N)c24)c3F)n1 | inactive | 
C=C[C@@]1(C)C=C2C(=O)C(O)=C3[C@](C)(C(=O)O)CC[C@@H]4C[C@]34[C@]2(O)C(=O)C1 | inactive | 
